Bioassay records deposited in PubChem by several laboratories.
Hits are enriched below; roughly 1.2% of the tested compounds scored in any of these assays.
GC-A act: GC-A (human) enzyme activation; 0.14% of 370,000 active; activation, % at 10 µM; HEK293 GC-A cells, cGMP TR-FRET, EC30 ANP; 0% at EC30 ANP, 100% saturating ANP; in the data active = activation above about 40%
NPR2 activator: GC-B (human) receptor activation; P20594; activation, % at 10 µM; 0.11% of 370,000 active; HEK293-GC-B cells, CNP EC30, cGMP TR-FRET; 0% at EC30 CNP, 100% saturating CNP;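 active = activation at 10 µM reaching about 35% in either raw or pattern-adjusted values, limit read from the data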
Neddyl block: cullin neddylation inhibition; TR-FRET cullin neddylation, biochemical; inhibition, % at 25 µM; 0.58% of 360,000 active; AID 651699; in the data active = inhibition above about 36%
NOD2-RIPK2 inh: inhibitors of human NOD2-RIPK2 interaction; CHO BLA complementation NOD2-RIPK2, CCF4 ratio; O43353; inhibition, % at 4.98 µM; 0.38% of 360,000 active; in the data active = inhibition above about 21%;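 note: 0% = vehicle only and 100% = reference blocker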
TLR9-MyD88 inh: blocks human TLR9 binding to MyD88; Q9NR96+Q99836; CHO BLA complementation TLR9-MyD88, CCF4 FRET ratio; inhibition, % at 4.98 µM; 0.21% of 340,000 active;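 active = inhibition above the mean over all tested compounds plus 3 SD, cut at about 21% in these data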;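 note: 0% = DMSO only wells and 100% = clavulanate BLA inhibitor control wells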
TLR4 MyD88 comp: inhibitors of human TLR4-MyD88 binding | 0.18% of 200,000 active | HeLa CL3-4 TLR4/MyD88 BLA complementation, FRET ratio | O00206+Q99836 | inhibition, % at 8.4 µM; in the data active = inhibition above about 25%;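 note: 0% = vehicle and 100% = reference inhibitor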
NOD2 RIPK2 conf: NOD2-RIPK2 interaction inhibition confirmed; shares compounds with NOD2-RIPK2 inh; CHO cells, NOD2-RIPK2 BLA complementation, CCF4 FRET; inhibition, % at 4.98 µM; 70% of 1,200 active;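 active = mean inhibition across replicates above a set limit taken from the earlier primary screen, cut at about 21% in these data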;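 note: 0% = DMSO-only wells and the high end = clavulanate BLA-blocked wells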
BLA counter: NOD2-RIPK2 counterscreen BLA reporter activity | shares compounds with NOD2-RIPK2 inh | AID 624371 | 57% of 1,200 active | inhibition, % at 4.98 µM | CHO BLA reporter, CCF4 FRET ratio;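 active = mean inhibition above the low-control mean inhibition plus three low-control SD, cut at about 11% in these data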;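 note: 0% = DMSO only wells and 100% = clavulanate high control wells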
Starred values were filed as active, the others as inactive.

How did CC(C)(C)NC(=O)C(c1ccccc1)n1c(=O)c(-c2cc3ccccc3[nH]2)nc2ccccc21 (configuration not stated) do in these assays?
GC-A act: -8; NPR2 activator: -9; NOD2-RIPK2 inh: 43*; NOD2 RIPK2 conf: 40*; BLA counter: 65*

Results for Cn1cccc1C(=O)N1CCN(S(=O)(=O)c2ccc(C(C)(C)C)cc2)CC1 ?
GC-A act: 2; NPR2 activator: 9

Results for CCOC(=O)C(C)N1C(=O)S/C(=C\c2ccc(-c3ccccc3C(=O)O)o2)C1=O (configuration not stated) ?
GC-A act: 1; NPR2 activator: 3; NOD2-RIPK2 inh: 23*; TLR9-MyD88 inh: -1; NOD2 RIPK2 conf: 12; BLA counter: 21*

What do the screens show for `O=C(c1nnsc1S(=O)(=O)c1ccc(Cl)cc1)N1CCOCC1`?
GC-A act: 7; NPR2 activator: 1; Neddyl block: -3; NOD2-RIPK2 inh: 21; TLR9-MyD88 inh: 6; TLR4 MyD88 comp: 20

What do the screens show for `COc1ccc(CC(=O)Nc2cccc(-c3cn4ccccc4n3)c2)cc1`?
GC-A act: 2; NPR2 activator: 1; Neddyl block: 38; NOD2-RIPK2 inh: -6; TLR9-MyD88 inh: -7; TLR4 MyD88 comp: -11

How did O=C1N/C(=C/c2ccc(N3CCOCC3)o2)C(=O)N1c1ccccc1 do in these assays?
GC-A act: 6; NPR2 activator: 8; Neddyl block: -1; NOD2-RIPK2 inh: 40*; TLR9-MyD88 inh: 9; TLR4 MyD88 comp: 2; NOD2 RIPK2 conf: 5; BLA counter: 5

How did Cc1ccc(C(=O)Nc2sc3c(c2C(=O)O)CCCCC3)o1 do in these assays?
GC-A act: -6; NPR2 activator: 5; NOD2-RIPK2 inh: -7; TLR9-MyD88 inh: 4; TLR4 MyD88 comp: 11

Results for O=C(Nc1ccc2c(c1)OCCO2)C(C1CC1)n1c(=O)c(-c2ccco2)nc2ccccc21 (configuration not stated) ?
GC-A act: -2; NPR2 activator: -2; Neddyl block: 12; NOD2-RIPK2 inh: -2

How did CCc1nnn2c1Cn1c3ccccc3c(=O)n1[C@@H](C)C2 do in these assays?
GC-A act: -3; NPR2 activator: 1

What do the screens show for `COc1ccc(C(=O)/C=C/C(=O)N(CC(=O)NC2CCCCC2)Cc2cccs2)c(O)c1`?
GC-A act: -34; NPR2 activator: -14; Neddyl block: 15; NOD2-RIPK2 inh: 74*; TLR9-MyD88 inh: 18; TLR4 MyD88 comp: 24; NOD2 RIPK2 conf: 85*; BLA counter: 17*

How did COc1ccc2c3c([nH]c2c1)[C@]1(CCNC=O)Nc2ccccc2C1=NCC3 do in these assays?
GC-A act: -4; NPR2 activator: -1

What do the screens show for `O=C(NCc1ccccc1)C(c1cc2ccccc2o1)n1c(=O)c(-c2cc3ccccc3[nH]2)nc2ccccc21` (configuration not stated)?
GC-A act: 5; NPR2 activator: 1; NOD2-RIPK2 inh: 51*; NOD2 RIPK2 conf: 46*; BLA counter: 67*

What do the screens show for `COc1ccc2c(c1)CN1C(=O)N(Cc3ccc(F)cc3)S(=O)(=O)CC21` (configuration not stated)?
GC-A act: 0; NPR2 activator: 4

How did COc1ccc2c(c1)C(C)=CC(C)(C)N2S(=O)(=O)c1ccc(NC(C)=O)cc1 do in these assays?
GC-A act: -6; NPR2 activator: -2; Neddyl block: 6; NOD2-RIPK2 inh: 26*; TLR9-MyD88 inh: -6; NOD2 RIPK2 conf: 14; BLA counter: -4
